Data reported in PMC4336329 (PLoS ONE, 2015).
The whole screen tested about 310,000 compounds, of which about 14,000 (4.5%) showed an effect of 50% or more. Effects have a minus sign here. The list comes from a sample in which strong results are over-represented; it also holds similar structures and randomly drawn compounds.

Molecular target: human ether-à-go-go-related gene (hERG) potassium channel (human, UniProt Q12809)
Assay: primary screen, population patch clamp on CHO cells stably expressing hERG; higher = less effect of the substance
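Further: peak tail current of the secondary pulse compared with the same well before compound.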

Chain of human ether-à-go-go-related gene (hERG) potassium channel (Q12809 whole entry, looked up): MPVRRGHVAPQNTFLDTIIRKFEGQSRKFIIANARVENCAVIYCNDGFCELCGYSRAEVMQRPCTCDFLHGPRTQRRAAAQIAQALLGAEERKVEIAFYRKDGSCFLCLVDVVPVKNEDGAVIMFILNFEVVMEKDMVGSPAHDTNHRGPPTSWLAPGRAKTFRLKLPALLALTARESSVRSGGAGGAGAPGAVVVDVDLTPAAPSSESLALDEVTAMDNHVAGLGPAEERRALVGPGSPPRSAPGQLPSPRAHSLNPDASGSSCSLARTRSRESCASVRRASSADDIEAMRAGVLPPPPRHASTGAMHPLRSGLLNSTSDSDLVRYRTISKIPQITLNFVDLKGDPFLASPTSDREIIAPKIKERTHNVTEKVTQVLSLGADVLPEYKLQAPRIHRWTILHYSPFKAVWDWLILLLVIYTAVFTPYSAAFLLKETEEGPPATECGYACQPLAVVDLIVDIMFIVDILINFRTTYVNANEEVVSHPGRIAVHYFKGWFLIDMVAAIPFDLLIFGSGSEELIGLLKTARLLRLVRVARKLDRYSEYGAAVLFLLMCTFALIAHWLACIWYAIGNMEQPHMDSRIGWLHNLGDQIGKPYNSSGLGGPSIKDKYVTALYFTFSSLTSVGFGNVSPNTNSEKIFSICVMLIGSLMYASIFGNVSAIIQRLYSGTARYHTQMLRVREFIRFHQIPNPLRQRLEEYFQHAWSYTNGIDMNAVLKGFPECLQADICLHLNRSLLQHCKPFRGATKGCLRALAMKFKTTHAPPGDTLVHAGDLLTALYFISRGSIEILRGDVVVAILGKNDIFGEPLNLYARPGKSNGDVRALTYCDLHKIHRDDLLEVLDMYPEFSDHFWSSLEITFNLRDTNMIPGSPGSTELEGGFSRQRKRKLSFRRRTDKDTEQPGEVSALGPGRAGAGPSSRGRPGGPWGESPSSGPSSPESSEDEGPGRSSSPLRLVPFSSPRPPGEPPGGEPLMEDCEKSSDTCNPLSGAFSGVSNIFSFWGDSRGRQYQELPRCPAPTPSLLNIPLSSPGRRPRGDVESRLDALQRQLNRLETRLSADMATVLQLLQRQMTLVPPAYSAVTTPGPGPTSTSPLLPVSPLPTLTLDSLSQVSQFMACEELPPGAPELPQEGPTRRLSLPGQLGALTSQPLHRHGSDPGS

How did the “hERG current change (%, negative = inhibition) at 10uM” value turn out when CN(C)S(=O)(=O)c1cccc(NC(=O)COC(=O)c2ccc3c(c2)OCO3)c1 was run?
Its value is -19.4%.

With O=C(CSc1nc2ccc([N+](=O)[O-])cc2[nH]1)c1ccc(Cl)cc1 as the compound, how does the “hERG current change (%, negative = inhibition) at 10uM” value read?
The value was 12.1%.

For Cl.NC(N)=NC(=O)c1nc(Cl)c(N)nc1N.O, which “hERG current change (%, negative = inhibition) at 10uM” value is on record?
Its value is -0.314%.

CN(C)c1nnnn1-c1ccc(OC(F)(F)F)cc1 was tested. Which “hERG current change (%, negative = inhibition) at 10uM” value did it give?
Its value is -9.73%.

Which “hERG current change (%, negative = inhibition) at 10uM” value does the source give for Cc1ccc(CN2CCN(Cc3cnc(C)s3)CC2CCO)o1 (stereo not shown) here?
The value was -1.95%.

With O=C(CCN1CCN(S(=O)(=O)c2ccc(Cl)cc2)CC1)Nc1ccccc1F as the compound, how does the “hERG current change (%, negative = inhibition) at 10uM” value read?
Its value is -6.18%.

For CC(=NCc1ccco1)c1c(C)[nH]n(-c2nc3ccccc3s2)c1=O, which “hERG current change (%, negative = inhibition) at 10uM” value is on record?
The value was 3.78%.

COCCN(C(=O)CCC(=O)Nc1ccccn1)C(C(=O)NC(C)C)c1ccc(Cl)cc1 (stereo not shown) was tested. Which “hERG current change (%, negative = inhibition) at 10uM” value did it give?
Its value is -5.58%.

O=C(Nc1ccc(Nc2ccccc2)cc1)c1cc([N+](=O)[O-])ccc1Cl was tested. Which “hERG current change (%, negative = inhibition) at 10uM” value did it give?
The value was 11.2%.

COc1ccc(-c2nc(CN3CCN(c4ncnc5ccccc45)CC3)c(C)o2)c(OC)c1 was tested. Which “hERG current change (%, negative = inhibition) at 10uM” value did it give?
The value was -66.8%.

CC1CCCN(CCCOc2ccc(Cl)cc2Br)C1.O=C(O)C(=O)O (stereo not shown) was tested. Which “hERG current change (%, negative = inhibition) at 10uM” value did it give?
Its value is -70.5%.

For Cn1c(Cn2c(=O)sc3ccccc32)nnc1SCC(=O)NCc1ccccc1, which “hERG current change (%, negative = inhibition) at 10uM” value is on record?
Its value is -0.25%.

For COc1cc(/C=N/NC(=O)CSc2n[nH]c(=O)[nH]c2=O)cc(OC)c1O, which “hERG current change (%, negative = inhibition) at 10uM” value is on record?
Its value is 28.8%.

Cc1ccc(S(=O)(=O)N(C)c2c(C)ccc(S(=O)(=O)N3CCN(C)CC3)c2C)cc1 was tested. Which “hERG current change (%, negative = inhibition) at 10uM” value did it give?
The value was -60.8%.

For CCOC(=O)C1CCC(CNCc2ccccc2C)CC1.Cl (stereo not shown), which “hERG current change (%, negative = inhibition) at 10uM” value is on record?
The value was -24.4%.

With O=C(NNC(=O)c1ccc(S(=O)(=O)N2CCOCC2)cc1)c1ccccc1 as the compound, how does the “hERG current change (%, negative = inhibition) at 10uM” value read?
Its value is 17.5%.

How did the “hERG current change (%, negative = inhibition) at 10uM” value turn out when COc1ccc(-c2nnc(SCC(=O)N3CCOCC3)o2)cc1 was run?
Its value is -1.92%.

With O=C(NC1CCCCC1)C(c1ccc(F)cc1)N(C(=O)c1csnn1)C1CCCC1 (stereo not shown) as the compound, how does the “hERG current change (%, negative = inhibition) at 10uM” value read?
Its value is -7.88%.

Which “hERG current change (%, negative = inhibition) at 10uM” value does the source give for COCCCN(C(C)=O)c1nc(-c2ccccc2)cs1 here?
Its value is -23.4%.

COc1cc2c(cc1OC)C(C)N(C(=O)/C=C/c1cc(OC)c(OC)c(OC)c1)CC2 (stereo not shown) was tested. Which “hERG current change (%, negative = inhibition) at 10uM” value did it give?
The value was 7.57%.

CCn1cc(C(=O)NCc2ccccc2)c(=O)c2cc(F)c(N3CCN(C(=O)c4ccco4)CC3)cc21 was tested. Which “hERG current change (%, negative = inhibition) at 10uM” value did it give?
Its value is -39.6%.

CCCNC(=S)N1CCC(C(=O)c2ccc3c(c2)OCCO3)CC1 was tested. Which “hERG current change (%, negative = inhibition) at 10uM” value did it give?
Its value is -28.9%.

CCOc1cc2c(cc1OCC)CN(CC(=O)Nc1ccccc1C(=O)NC1CC1)CC2 was tested. Which “hERG current change (%, negative = inhibition) at 10uM” value did it give?
The value was -31.4%.

Which “hERG current change (%, negative = inhibition) at 10uM” value does the source give for COc1cc([C@@H]2C[C@H]3CN(c4ccccc4)C(=O)[C@]34CCCN24)cc(OC)c1OC here?
The value was -32%.

With Cc1cc(C)nc(/N=C2\NC(=O)CC(C(=O)O)N2c2ccc(Cl)cc2)n1 (stereo not shown) as the compound, how does the “hERG current change (%, negative = inhibition) at 10uM” value read?
Its value is 14.9%.

CC(=O)c1ccc(C(=O)N2CCCC(N3CCN(c4ccc(F)cc4)CC3)C2)s1 (stereo not shown) was tested. Which “hERG current change (%, negative = inhibition) at 10uM” value did it give?
The value was -63.7%.

COc1cccc(/C=C2/C(=O)NN(c3ccc(C)c(C)c3)C2=O)c1 was tested. Which “hERG current change (%, negative = inhibition) at 10uM” value did it give?
The value was -3.01%.

CC1CCCC(C)N1C(=O)CSc1nnnn1Cc1ccccc1 (stereo not shown) was tested. Which “hERG current change (%, negative = inhibition) at 10uM” value did it give?
The value was -3.54%.

For CC(O)c1nc2ccccc2n1CCCOc1ccccc1 (stereo not shown), which “hERG current change (%, negative = inhibition) at 10uM” value is on record?
The value was -7.48%.

How did the “hERG current change (%, negative = inhibition) at 10uM” value turn out when Cc1cc(C(=O)Nc2ccccc2)oc1C was run?
The value was 7.57%.

How did the “hERG current change (%, negative = inhibition) at 10uM” value turn out when O=C(c1oc(=O)c2ccccc2c1-c1ccccc1)N1CCN(C2CCCCC2)CC1 was run?
Its value is -61.6%.

Which “hERG current change (%, negative = inhibition) at 10uM” value does the source give for COc1cccc(C2=CC(c3ccccc3)n3ncnc3N2)c1 (stereo not shown) here?
Its value is -2.39%.

With COc1cccc(-c2cccc(NC(=O)C3CCN(Cc4cnn(C)c4)CC3)c2)c1 as the compound, how does the “hERG current change (%, negative = inhibition) at 10uM” value read?
The value was -15.6%.

For O=C(COc1ccccc1Cl)NNC(=O)c1ccc(-n2cncn2)c([N+](=O)[O-])c1, which “hERG current change (%, negative = inhibition) at 10uM” value is on record?
The value was 10.9%.

Which “hERG current change (%, negative = inhibition) at 10uM” value does the source give for O=C(c1ccco1)N1CCN(Cc2cn[nH]c2-c2ccc(F)cc2F)CC1 here?
The value was -12.8%.

Which “hERG current change (%, negative = inhibition) at 10uM” value does the source give for O=c1cc(-c2ccccc2Cl)oc2ccc([N+](=O)[O-])c(O)c12 here?
Its value is 9.93%.

Which “hERG current change (%, negative = inhibition) at 10uM” value does the source give for C1=CCC(CN2CCNCC2)CC1.O=C(O)C(F)(F)F (stereo not shown) here?
Its value is 9.96%.

CC1(C(=O)NCCCN2CCOCC2)Oc2cccnc2NC1=O (stereo not shown) was tested. Which “hERG current change (%, negative = inhibition) at 10uM” value did it give?
The value was 13.2%.

For Cc1ccc(S(=O)(=O)/C(C#N)=C/c2c(N3CC(C)OC(C)C3)nc3ccccn3c2=O)cc1 (stereo not shown), which “hERG current change (%, negative = inhibition) at 10uM” value is on record?
Its value is -46.3%.

With CCOc1ccc(Br)cc1C1C(C(=O)OC)=C(N)Oc2cc(N(C)C)ccc21 (stereo not shown) as the compound, how does the “hERG current change (%, negative = inhibition) at 10uM” value read?
The value was 21.4%.

For CC(Oc1ccccc1)C(=O)Nc1cccc([N+](=O)[O-])c1 (stereo not shown), which “hERG current change (%, negative = inhibition) at 10uM” value is on record?
The value was -22%.

With N=c1c(C(=O)NCC2CCCO2)cc2c(=O)n3ccccc3nc2n1C1CCCCC1 (stereo not shown) as the compound, how does the “hERG current change (%, negative = inhibition) at 10uM” value read?
The value was -77.3%.

How did the “hERG current change (%, negative = inhibition) at 10uM” value turn out when COc1ccc(N2CCN(CCCNC(=O)Nc3ccccc3)CC2)cc1 was run?
The value was -64.5%.

With CCn1c2ccccc2c2cc(NC(=O)C(=O)NCC3CCCO3)ccc21 (stereo not shown) as the compound, how does the “hERG current change (%, negative = inhibition) at 10uM” value read?
The value was -6.57%.

COc1ccc(CN(CCN)C2CC(C)N(C)CC2C)cc1.Cl (stereo not shown) was tested. Which “hERG current change (%, negative = inhibition) at 10uM” value did it give?
The value was 7.07%.

How did the “hERG current change (%, negative = inhibition) at 10uM” value turn out when N/C(=N\OC(=O)c1cc(Br)ccc1Cl)c1ccccn1 was run?
Its value is 13.1%.

Which “hERG current change (%, negative = inhibition) at 10uM” value does the source give for CCCNC(=S)N1CCC(C(=O)c2ccc(F)cc2)CC1 here?
Its value is -8.84%.

With CCC1Oc2ccccc2N(CC(=O)NCCCN2CCN(CC)CC2)C1=O (stereo not shown) as the compound, how does the “hERG current change (%, negative = inhibition) at 10uM” value read?
Its value is 2.97%.

COC(=O)c1ccc(C23CC4(C2)[C@H](CN(Cc2cccnc2)[C@@H]4c2ccccc2)C3c2ccccc2)cc1 (stereo partly shown) was tested. Which “hERG current change (%, negative = inhibition) at 10uM” value did it give?
Its value is 12.8%.

Which “hERG current change (%, negative = inhibition) at 10uM” value does the source give for Cc1nn(C2CCCCC2)c(N)c1-c1ccccc1 here?
Its value is -3.53%.

How did the “hERG current change (%, negative = inhibition) at 10uM” value turn out when CC1CCN(CCCCOc2cccc(Br)c2)CC1.O=C(O)C(=O)O was run?
Its value is -69%.

With CCc1nc(SCC(=O)Nc2nnc(CC)s2)c2c(C)c(C)sc2n1 as the compound, how does the “hERG current change (%, negative = inhibition) at 10uM” value read?
Its value is 8.99%.

O=C(Nc1nnc(C2CC2)o1)c1ccc(S(=O)(=O)N2CCCc3ccccc32)cc1 was tested. Which “hERG current change (%, negative = inhibition) at 10uM” value did it give?
Its value is -19.3%.

With CCCn1c2ccc(F)cc2c2nnc(SCCN3CCCCC3)nc21 as the compound, how does the “hERG current change (%, negative = inhibition) at 10uM” value read?
The value was -64.2%.

With O=C(Oc1ccc(/C=N/Nc2nc(N3CCCCC3)nc(N3CCCCC3)n2)cc1)c1ccco1 as the compound, how does the “hERG current change (%, negative = inhibition) at 10uM” value read?
Its value is -9.1%.

O=C(O)CN=C1CC(c2ccccc2)CC(=O)/C1=C(/O)CCCN1C(=O)c2ccccc2C1=O (stereo not shown) was tested. Which “hERG current change (%, negative = inhibition) at 10uM” value did it give?
The value was 1.09%.

For CC(CNC(=O)Cn1ccc2cc(S(=O)(=O)N3CCCC3)ccc21)c1ccccc1 (stereo not shown), which “hERG current change (%, negative = inhibition) at 10uM” value is on record?
Its value is -9.17%.

Which “hERG current change (%, negative = inhibition) at 10uM” value does the source give for O=c1c2ccccc2sc2ccc(NCCCN3CCOCC3)cc12 here?
Its value is -54.2%.
